In all, about 5,500 compounds went through this assay and about 2,000 (36%) were called active. Inconclusive results (about 18%) are left out. Rule as the data show it: active = normalized growth mostly below about 0.91 (no sharp cut-off); inconclusive = no clear call, values can overlap the other calls; inactive = mostly above about 0.92. The list shows a part of the results.
Assay: chemical genetic growth profiling, strain panel (AID 1159580);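 also: tested at 20 µM; growth read once vehicle control cultures reached saturation at 30 °C; 1 = growth at the plate median or of vehicle wells; lower values mean less growth of the strain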
Conditions: S. cerevisiae deletion strains, growth OD

Measured: normalized growth

N[C@@H](Cn1oc(=O)[nH]c1=O)C(=O)O
inactive: locus YAL013W, strain DEP1, stronger effect = lower value 1.01 | locus YAL040C, strain CLN3, stronger effect = lower value 0.975 | locus YCL061C, strain MRC1 (second series), stronger effect = lower value 0.991 | locus YDR150W, strain NUM1, stronger effect = lower value 0.996 | locus YDR363W, strain ESC2, stronger effect = lower value 0.968 | locus YER002W, strain NOP16, stronger effect = lower value 0.979 | locus YGR078C, strain PAC10, stronger effect = lower value 0.979 | locus YMR263W, strain SAP30, stronger effect = lower value 1.01 | locus YMR307W, strain GAS1, stronger effect = lower value 1.02 | locus YNL153C, strain GIM3, stronger effect = lower value 0.996 | locus YNL175C, strain NOP13, stronger effect = lower value 0.99 | locus YNL197C, strain WHI3, stronger effect = lower value 0.972 | locus YNL224C, strain SQS1, stronger effect = lower value 0.989 | locus YOR083W, strain WHI5 (second series), stronger effect = lower value 0.961
